Pol kappa inh: DNA polymerase kappa (human) inhibition. AID 588579. purified Pol kappa, fluorescent DNA synthesis assay, 10 min. Potency, µM (top dose mostly 107 µM), without a hit: at the top dose activity, negative = inhibition, usual class: inhibitors. hit rate 0.53% among 400,000. Q9UBT6; also: % is scaled to controls: 0 for no effect and ±100 for the full control effect
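Pol kappa 10 nM + cpd, 15 min RT; start w/ substrate 50 nM final; fluorescence kinetic read, 0 and 10 min. Neg ctrl: buffer, no enzyme.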
POLB inh: inhibitors of human DNA polymerase beta | Potency, µM (highest dose often 114 µM), for the others: at the highest dose activity change, negative = inhibition, most hits filed as inhibitors | Pol beta primer extension/strand displacement, fluorescence kinetic | P06746 | hit rate 1.3% among 340,000; also: % is scaled to controls: 0 for no effect and ±100 for the full control effect
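Enzyme-only controls used 10 nM Pol beta; buffer lacking enzyme served as negative control. Compound preincubated 15 min, then 50 nM substrate added; 0 and 10 min reads at room temperature.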
Pol iota inh: inhibitors of human DNA polymerase iota. Q9UNA4. Pol iota fluorescent replication assay, 10 min. Potency, µM (series often up to 115 µM), for the others: top-dose activity, negative = inhibition, most hits filed as inhibitors. hit rate 1% among 390,000. AID 588590
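Fluorescent replication assay read twice, at 0 min and 10 min after adding 50 nM (final) substrate. Enzyme (10 nM) and compounds were first incubated 15 min at room temperature; enzyme-free buffer wells were negative controls.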
APEX1 inh: blocks human APE1 abasic DNA cleavage. P27695. recombinant APE1, TAMRA/BHQ-2 abasic DNA cleavage fluorescence. Potency, µM (doses to about 65.8 µM), for inactives: at the top dose activity change, negative = inhibition, hits mostly inhibitors. hit rate 0.35% among 350,000. AID 2517;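 also: plate controls were vehicle for no effect and reference inhibitor for full effect; nearly all actives have a fitted effect of over 55% in size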
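Kinetic fluorescence read (525 ex/598 em nm, three reads 60 s apart) of AP-site incision; signal = third minus first read. Enzyme 0.75 nM, dual-labelled THF duplex 50 nM, compound preincubation 15 min RT.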
L3MBTL1 block: L3MBTL1 (human) inhibition. Q9Y468. AlphaScreen L3MBTL1–H3K9me1 peptide binding. Potency, µM (doses to about 57.1 µM), without a hit: at the top dose activity, negative = inhibition, actives largely listed as inhibitors. hit rate 0.66% among 230,000; also: % is scaled to controls: 0 for no effect and ±100 for the full control effect; nearly all actives have a fitted effect of over 60% in size
Target sequence (Q9Y468 whole entry, looked up): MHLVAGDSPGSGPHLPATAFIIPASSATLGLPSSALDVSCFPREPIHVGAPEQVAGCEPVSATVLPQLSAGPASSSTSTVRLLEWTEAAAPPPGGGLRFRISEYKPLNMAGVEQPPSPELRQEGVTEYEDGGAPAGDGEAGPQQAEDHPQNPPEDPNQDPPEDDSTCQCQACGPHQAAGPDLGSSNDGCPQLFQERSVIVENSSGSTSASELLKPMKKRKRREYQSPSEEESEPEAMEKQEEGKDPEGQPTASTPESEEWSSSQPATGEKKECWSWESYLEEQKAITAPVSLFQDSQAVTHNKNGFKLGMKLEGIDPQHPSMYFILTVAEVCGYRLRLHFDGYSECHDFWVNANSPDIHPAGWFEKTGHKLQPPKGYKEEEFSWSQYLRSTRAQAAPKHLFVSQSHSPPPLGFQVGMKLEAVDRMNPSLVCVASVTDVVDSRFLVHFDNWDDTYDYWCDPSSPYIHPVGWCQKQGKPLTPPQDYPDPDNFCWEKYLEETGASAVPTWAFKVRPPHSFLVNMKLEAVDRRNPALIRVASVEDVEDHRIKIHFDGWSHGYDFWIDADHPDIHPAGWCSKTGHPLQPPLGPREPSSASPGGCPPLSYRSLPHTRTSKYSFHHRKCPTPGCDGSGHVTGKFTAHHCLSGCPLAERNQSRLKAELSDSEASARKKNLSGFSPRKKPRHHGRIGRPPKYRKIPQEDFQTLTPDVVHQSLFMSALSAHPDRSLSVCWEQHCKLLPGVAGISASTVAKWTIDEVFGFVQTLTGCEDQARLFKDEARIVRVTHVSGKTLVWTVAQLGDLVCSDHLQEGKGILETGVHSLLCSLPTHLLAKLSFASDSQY
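L3MBTL1 50 nM + b-AHA-H3(1-15)K9me1 75 nM, 30 min RT; compound added, 30 min RT; streptavidin donor/Ni-chelate acceptor beads 10 ug/mL each final, 30 min RT dark; AlphaScreen read.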
Pol eta inh: DNA polymerase eta (human) inhibition. recombinant Pol eta, fluorescent DNA replication assay. hit rate 1.2% among 390,000. AID 588591. Potency, µM (titrated, usually from 114 µM), for inactives: at the top dose activity change, negative = inhibition, usual class: inhibitors. Q9Y253; also: % is scaled to controls: 0 for no effect and ±100 for the full control effect
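Pol eta (10 nM) was preincubated with compounds for 15 min at room temperature, after which fluorescent replication substrate (50 nM final) was added to start the reaction. Fluorescence was read kinetically at 0 and 10 min.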
Active calls of the source: *; ? = inconclusive; · = not tested or not shown; [ ] = remark or other dose. Shown are actives, neighbours in structure and some others; about 2.5% of the full set was active somewhere. Calls follow the shape of the dose curve; as a rule, active = well fitted curve in the direction sought with a large enough effect; inconclusive = small, poorly fitted or top-dose-only effect, or another doubt; inactive = no such curve, though single readings can be large; an effect the other way counts as inactive or inconclusive. Potency is read from the fitted curve at half-maximal effect.

SMILES	Pol kappa inh	POLB inh	Pol iota inh	APEX1 inh	L3MBTL1 block	Pol eta inh
Cc1cc(=O)[nH]c(/N=C(\N)Nc2cccc3ccccc23)n1	-4%	22µM*	?	-2%	6%	?
O=C(CN1C=NS(=O)(=O)c2ccccc21)Nc1ccccc1F	-5%[60.1 µM]	17%	0%	·	·	3%
COc1ccccc1NC(=O)c1cc2ccc(O)cc2o/c1=N\O	-35%	-17%	-12%	-11%	-3%	?
Nc1cc(C(=O)O)c(O)c(S(=O)(=O)O)c1	·	·	·	28µM*	·	·
Cc1cc(C(=O)COc2ccc3ccc(=O)oc3c2)c(C)n1Cc1cccs1	-19%	50µM*	-47%	0%	?	-18%
Nc1cc(C(=O)O)ccc1N1CCCCC1	79µM*	?	?	?	?	10µM*
Cc1nc(N2CCC(C)CC2)c2c(C)c(C(=O)Nc3cccc(C(F)(F)F)c3)sc2n1	-27%	0%	19%	-5%	·	-12%
Cc1nc(-c2ccc(S(=O)(=O)Nc3ccc(OC(F)(F)F)cc3)cc2)co1	-11%[60.1 µM]	-2%	13%	·	·	-27%
Cc1c(-c2ccc(Br)cc2)nc2ccccn12	-5%	2%[57.1 µM]	0%	-2%	3%	-14%
CC(C)(Oc1ccc(-c2ccco2)cc1)C(=O)O	·	40µM*	·	-3%	·	·
C=CC[C@H](N)C(=O)O	6%[60.1 µM]	-10%[57.1 µM]	-13%[58.9 µM]	-1%	·	-3%[57.1 µM]
Nc1cc(-c2nn[nH]n2)ccc1F	?	-27%	?	?	-2%	11µM*
O=C(NCCCN1CCOCC1)c1cnccn1	2%	3%	23%	19%	·	-3%
O=C(O)c1cnn2c1C(=O)N(Cc1cccs1)CC2	7%	20µM*	9%	?	·	32µM*
Cc1ccnc(NS(=O)(=O)c2ccc(NC(=O)c3cc(-c4ccc(Br)cc4)nc4ccccc34)cc2)n1	-32%	79µM*	45µM*	2%	-8%	35µM*
N#CCSc1ncnc2sc3c(c12)CCC3	?	?	?	13%	0%	89µM*
COc1ccc(CSCC(=O)N/N=C/c2ccc(OCC(=O)N3CCCCC3)cc2)cc1	-9%	-7%	?	-1%	·	2%
CCCn1c(SCC(=O)N2CCc3ccccc3C2)nc(O)cc1=O	?	·	10µM*	7%	-14%	6%
CCn1nnc2cc(C(=O)Nc3cc(Cl)ccc3C)ccc21	-4%	·	-4%	-3%	8%	4%
Cc1cc(=O)[nH]c(SCC(=O)Nc2ccc(S(N)(=O)=O)cc2)n1	?	?	40µM*	?	·	20µM*
O=C(C=Cc1ccco1)c1ccc([N+](=O)[O-])cc1	-20%	·	46%	·	·	-18%
O=C1c2ccccc2C(=O)c2c1ccc(C(=O)N1CCCCC1)c2NCCO	-3%	?	12%	-5%	-5%	-14%
CC1=NN(c2ccc(C)cc2)C(=O)/C1=C\C=C\c1ccccc1	-4%	-5%	100%	11%	?	?
COc1ccc(S(=O)(=O)/N=C2/NC(=O)/C(=C\c3ccco3)S2)cc1	?	25µM*	?	6%	?	18µM*
C=CCn1c(SCC(=O)NCC2CCCO2)nc2scc(-c3ccco3)c2c1=O (configuration not stated)	-33%	7.1µM*	?	?	?	-9%
O=C(CCCOc1ccc(Cl)cc1Cl)Nc1ccncc1	0%	0%	?	28µM*	·	-8%
COc1ccc(-c2ccc3c(c2)S(=O)(=O)c2cccc(C(=O)NC[C@@H]4CCCO4)c2C3=O)cc1OC	-10%	·	?	3%	-1%	28µM*
